Rows were chosen to be rich in hits. Some 7.6% of all compounds tested hit in one or more screens of this group.
KB-3-1 cytotox: qHTS assay for MDR1-selective chemotherapeutics: Primary screen using the parental adenocarcinoma cell KB-3-1 | AID 1347075, 2019 | Potency, µM (doses to about 46.1 µM), hits mostly cytotoxic | KB-3-1 viability, CellTiter-Glo ATP luminescence, 72 h | hit rate 1.4% among 400,000; further: potency means the concentration at half of the fitted maximal effect; on the % scale 0 is the no-effect control and ±100 the full control effect; nearly all actives have a fitted effect of over 60% in size
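KB-3-1 cells, DMEM (no phenol red) + 10% FBS; compound by pin transfer, 72 h, 37 °C. Readout: CellTiter-Glo luminescence after 10 min. Data normalized, curve-fitted.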
hERG WT inh: qHTS for Inhibitors of KCHN2 3.1: Wildtype qHTS. U2OS, BacMam KCNH2, thallium flux FluxOr; hits give low values. activity change, % at 1.84 µM. hit rate 0.37% among 340,000. AID 720551, 2013;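 active means maximum activity change below -70%; inconclusive means maximum activity change between -70% and -50%; inactive means maximum activity change above -50%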; further: on the % scale 0 is the no-effect control and ±100 the full control effect
Target sequence (Q12809 whole entry, looked up): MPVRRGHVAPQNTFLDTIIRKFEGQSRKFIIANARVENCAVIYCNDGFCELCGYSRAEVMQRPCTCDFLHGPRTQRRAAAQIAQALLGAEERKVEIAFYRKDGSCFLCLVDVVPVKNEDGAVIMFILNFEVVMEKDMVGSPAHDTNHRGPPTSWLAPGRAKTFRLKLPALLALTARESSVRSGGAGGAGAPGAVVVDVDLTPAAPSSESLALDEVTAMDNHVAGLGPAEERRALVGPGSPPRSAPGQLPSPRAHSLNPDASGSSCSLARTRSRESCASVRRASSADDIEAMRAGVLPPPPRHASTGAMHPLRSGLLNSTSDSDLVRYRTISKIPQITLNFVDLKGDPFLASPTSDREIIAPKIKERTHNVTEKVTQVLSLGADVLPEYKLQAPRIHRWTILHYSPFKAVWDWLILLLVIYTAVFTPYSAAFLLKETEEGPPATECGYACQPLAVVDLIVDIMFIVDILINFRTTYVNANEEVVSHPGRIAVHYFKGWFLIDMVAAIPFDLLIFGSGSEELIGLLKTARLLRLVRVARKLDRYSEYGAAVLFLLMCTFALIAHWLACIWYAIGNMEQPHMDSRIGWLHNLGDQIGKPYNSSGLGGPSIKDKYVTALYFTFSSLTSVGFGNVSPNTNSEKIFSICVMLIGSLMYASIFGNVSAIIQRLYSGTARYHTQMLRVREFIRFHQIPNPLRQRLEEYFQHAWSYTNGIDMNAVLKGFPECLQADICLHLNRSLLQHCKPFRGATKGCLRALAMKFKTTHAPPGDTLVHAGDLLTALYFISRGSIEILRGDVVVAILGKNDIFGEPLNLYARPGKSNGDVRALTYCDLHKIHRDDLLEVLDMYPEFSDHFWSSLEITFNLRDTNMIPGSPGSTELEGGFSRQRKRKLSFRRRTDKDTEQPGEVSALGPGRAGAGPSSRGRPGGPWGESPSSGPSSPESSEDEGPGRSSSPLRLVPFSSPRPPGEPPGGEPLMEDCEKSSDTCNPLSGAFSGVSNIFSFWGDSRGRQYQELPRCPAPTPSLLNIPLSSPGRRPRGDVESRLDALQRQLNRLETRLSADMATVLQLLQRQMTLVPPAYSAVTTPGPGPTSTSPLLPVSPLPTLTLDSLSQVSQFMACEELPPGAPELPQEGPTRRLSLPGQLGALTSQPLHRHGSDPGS
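U2OS cells transduced with wild-type KCNH2 virus are loaded with FluxOr dye for 45 min, and thallium flux is measured in kinetic reads before and after stimulation buffer. Rate constants are normalized to DMSO controls.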
SW480 rerep: A quantitative high throughput screen for small molecules that induce DNA re-replication in SW480 colon adenocarcinoma cells; Potency, µM (top dose mostly 46.1 µM), for inactives: top-dose re-replication activation, actives largely listed as activators; hit rate 1.8% among 340,000; SW480 DNA re-replication, Hoechst DNA content imaging, 48 h; further: potency means the concentration at half of the fitted maximal effect; % of control where 0% means no effect; nearly all actives have a fitted effect of over 55% in size
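Image-based DNA-content assay: after two days of treatment, nuclei were labelled with the DNA dye Hoechst and imaged, and hits were compounds raising the count of nuclei showing high fluorescence intensity.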
KB-V1 cytotox: qHTS assay for MDR1-selective chemotherapeutics: Primary screen using the drug-selected MDR subline cells KB-V1; hit rate 3.4% among 400,000; KB-V1 MDR cells viability, CellTiter-Glo, 72 h; AID 1347076, 2019; Potency, µM (series often up to 46.1 µM), hits mostly cytotoxic; further: potency means the concentration at half of the fitted maximal effect; on the % scale 0 is the no-effect control and ±100 the full control effect; nearly all actives have a fitted effect of over 60% in size
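KB-V1, DMEM (no phenol red) + 10% FBS; cpd pin-transferred, titration series; 72 h, 37 degrees C; CellTiter-Glo, luminescence. Data normalized, curve-fit.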
MCF10A rerep: A quantitative high throughput screen for small molecules that induce DNA re-replication in MCF 10a normal breast cells; MCF 10A DNA re-replication, Hoechst nuclear intensity, 48 h; Potency, µM (top dose mostly 46.1 µM), inactives show at the highest dose activity, positive = re-replication, most hits filed as activators; hit rate 2.9% among 350,000; further: potency means the concentration at half of the fitted maximal effect; % of control where 0% means no effect; nearly all actives have a fitted effect of over 50% in size
KCNH2 3.1 block: qHTS for Inhibitors of KCHN2 3.1: Mutant qHTS; Potassium voltage-gated channel subfamily H member 2, brain isoform KCNH2 3.1 (human); U2OS KCNH2 3.1, thallium flux FluxOr; hits give low values; activity change, % (tested at about 1.8 µM); hit rate 0.95% among 340,000; AID 720553, 2013;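 active means maximum activity change below -70%; inconclusive means maximum activity change from -70% to -50%; inactive means maximum activity change above -50%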;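 further: thallium influx rate constant from kinetic fluorescence after stimulation buffer; on the % scale 0 is the no-effect control and ±100 the full control effect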
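Thallium flux read-out: FluxOr dye with Red40 quencher in HBSS/HEPES, 45 min at RT. Rate constants from kinetic reads were normalized to positive and negative DMSO controls. Cells: U2OS virally expressing the 3.1 isoform.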
Active calls of the source: *; i = inactive; u = inconclusive; x = no result given. Unless noted, the call rests on the fitted dose curve; in most records, active means well fitted curve in the direction sought with a large enough effect; inconclusive means small, poorly fitted or top-dose-only effect, or another doubt; inactive means no such curve, though single readings can be large; an effect the other way counts as inactive or inconclusive.

SMILES	KB-3-1 cytotox	hERG WT inh	SW480 rerep	KB-V1 cytotox	MCF10A rerep	KCNH2 3.1 block
CCOc1cc(C=C(C(=O)OC)C(=O)OC)ccc1OCc1ccc([N+](=O)[O-])cc1	18.4µM*	11.4	14.6µM*	u	0.651µM*	-26.7
COc1ccc(Nc2c(-c3ccc(C)o3)nc3cc(C)ccn23)cc1	23.1µM*	x	x	i	x	x
Cc1nc([N+](=O)[O-])c(Br)n1CC(=O)c1cccc([N+](=O)[O-])c1	i	-8.1	u	i	20.6µM*	-0.3
CCN(CCNC(=O)c1ccc(CSc2nc3ccncc3[nH]2)cc1)c1ccccc1	i	6.3	-6.8%	i	u	-1.5
CCN(CC)CCNC(=O)c1ccc(CS(=O)(=O)c2ccccc2C)o1	i	16.3	0.1%	u	6.0%	6.8
COc1cccc(Nc2nnc(SCC(=O)Nc3sccc3C(N)=O)s2)c1	u	-6.3	-13.4%	i	u	-97.2*
Cc1ccc(/C=N/NC(=O)COc2ccc(Cl)c(C)c2)o1	i	4.3	-8.2%	i	-4.2%	-2.7
COC(=O)c1ccc(C(=O)NC2CCCc3c2cnn3-c2cc(F)cc(F)c2)nc1 (stereo unspecified)	u	9.0	6.51µM*	10.3µM*	2.91µM*	x
O=C(Nc1ccc(Cl)cc1)Nc1cccc2nsnc12	i	-1.0	u	i	18.4µM*	-2.3
COc1cc(-c2cnc3c(NC=O)cc(-c4ccccc4Cl)cn23)cc(OC)c1OC	1.03µM*	x	x	3.26µM*	x	x
CCSC(C)CC1CC(=O)CC(=O)C1 (stereo unspecified)	i	2.0	-8.7%	i	-2.6%	1.9
COc1cc(C(=O)Nc2ccc(NC(=O)c3cccc(Cl)c3)nc2)cc(OC)c1OC	i	1.8	0.8%	u	11.4%	-0.4
CCCN1CCC(=O)N([C@H](CSc2ccc(OC)cc2)Cc2ccccc2)CC1	i	7.5	-2.6%	i	2.6%	-100.6*
Cc1cccc(-n2c(C)nc3cc(C(=O)NCc4ccc5c(c4)OCO5)ccc32)c1	i	-20.8	u	16.4µM*	-67.7%	-2.6
COc1ccc(NC(=O)NCCCN2CCN(c3cc(C)ccc3C)CC2)cc1	i	39.0	-12.8%	i	5.7%	-91.6*
CCN1CCN(C(c2ccc(F)cc2)c2nnnn2Cc2cccs2)CC1 (stereo unspecified)	i	46.9	u	i	23.1µM*	-3.3
COc1cc(C(=O)C(=O)N2CCN(c3ccc(C)cc3)CC2)cc2ccccc12	i	x	x	u	x	x
Cc1ccc(CN2CCNC(=O)C2CC(=O)N(C)C2CCOCC2)cc1 (stereo unspecified)	i	-2.4	-9.1%	i	-0.8%	16.3
CC[C@]12C(=O)N(C)C[C@H]([C@@H]3C(=O)N(Cc4ccccc4)C(=O)[C@@H]31)N2C(=O)c1ccc(C(C)(C)C)cc1	i	-4.7	3.4%	i	1.5%	6.6
COc1ccccc1/C=c1/[nH]c(=O)/c(=C\c2ccccc2OC)[nH]c1=O	i	x	x	u	x	x
Cc1csc(NC(=O)CSc2ccc(-c3ccccc3)nn2)n1	i	21.8	-7.0%	23.1µM*	7.9%	-32.9
Cc1ccc(C(=O)OCC(=O)NC2CCCC(C)C2C)cc1S(=O)(=O)N1CCCCC1 (stereo unspecified)	i	-10.1	-6.8%	i	7.9%	-10.7

Compound activity: PubChem BioAssay, National Center for Advancing Translational Sciences (NCATS)
